Hit rate of the full screen: of about 5,500 compounds, about 2,000 (36%) were called active. Inconclusive results (about 18%) are left out. Cut-off read from the data, not from the text of the source: active = normalized growth mostly below about 0.91 (no sharp cut-off); inconclusive = no clear call, values can overlap the other calls; inactive = mostly above about 0.92. The list shows a part of the results.
Assay: chemical genetic growth profiling, strain panel (AID 1159580);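 note: tested at 20 µM; growth read once vehicle control cultures reached saturation at 30 °C; 1 = growth at the plate median or of vehicle wells; lower values mean less growth of the strain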
Details: growth OD

Measured: normalized growth

NC(N)=O
inactive: S. cerevisiae deletion strains, locus YJR075W, strain HOC1, hits give low values 1.02 | S. cerevisiae deletion strains, locus YKL009W, strain mrt4, hits give low values 1 | S. cerevisiae deletion strains, locus YKL068W, hits give low values 0.992 | S. cerevisiae deletion strains, locus YKL085W, strain MDH1 (second series), hits give low values 0.994 | S. cerevisiae deletion strains, locus YKL085W, strain MDH1, hits give low values 0.994 | S. cerevisiae deletion strains, locus YKL160W, strain elf1, hits give low values 1.02 | S. cerevisiae deletion strains, locus YKL190W, strain CNB1, hits give low values 1 | S. cerevisiae deletion strains, locus YKR001C, strain vps1, hits give low values 1 | S. cerevisiae deletion strains, locus YKR026C, strain gcn3, hits give low values 1.01 | S. cerevisiae deletion strains, locus YKR091W, strain srl3, hits give low values 1 | S. cerevisiae deletion strains, locus YLL001W, strain dnm1, hits give low values 1.01 | S. cerevisiae deletion strains, locus YLL026W, hits give low values 1.02 | S. cerevisiae deletion strains, locus YLL041C, strain sdh2, hits give low values 1.01 | S. cerevisiae deletion strains, locus YLR027C, strain aat2, hits give low values 1.02 | S. cerevisiae deletion strains, locus YLR039C, strain RIC1, hits give low values 1.05 | S. cerevisiae deletion strains, locus YLR058C, strain SHM2, hits give low values 0.99 | S. cerevisiae deletion strains, locus YLR102C, strain apc9, hits give low values 0.986 | S. cerevisiae deletion strains, locus YLR113W, strain HOG1, hits give low values 0.993 | S. cerevisiae deletion strains, locus YLR221C, strain rsa3, hits give low values 0.98 | S. cerevisiae deletion strains, locus YLR258W, strain gsy2, hits give low values 1 | S. cerevisiae deletion strains, locus YLR262C, strain YPT6 (second series), hits give low values 1.03 | S. cerevisiae deletion strains, locus YLR262C, strain YPT6, hits give low values 1.08 | S. cerevisiae deletion strains, locus YLR268W, strain sec22, hits give low values 1.02 | S. cerevisiae deletion strains, locus YLR320W, strain mms22, hits give low values 1 | S. cerevisiae deletion strains, locus YLR330W, strain CHS5, hits give low values 0.988 | S. cerevisiae deletion strains, locus YLR342W, strain FKS1 (second series), hits give low values 0.96 | S. cerevisiae deletion strains, locus YLR342W, strain FKS1, hits give low values 1.01 | S. cerevisiae deletion strains, locus YLR357W, strain rsc2, hits give low values 1.04 | S. cerevisiae deletion strains, locus YLR370C, strain arc18, hits give low values 1.02 | S. cerevisiae deletion strains, locus YLR371W, strain rom2, hits give low values 0.985 | S. cerevisiae deletion strains, locus YLR384C, strain iki3, hits give low values 1.01 | S. cerevisiae deletion strains, locus YLR418C, strain cdc73, hits give low values 1.01 | S. cerevisiae deletion strains, locus YML016C, strain PPZ1, hits give low values 0.999 | S. cerevisiae deletion strains, locus YML032C, strain rad52, hits give low values 1 | S. cerevisiae deletion strains, locus YML120C, strain ndi1, hits give low values 1.03 | S. cerevisiae deletion strains, locus YML124C, strain tub3, hits give low values 0.993 | S. cerevisiae deletion strains, locus YMR058W, strain fet3, hits give low values 1.02 | S. cerevisiae deletion strains, locus YMR078C, strain ctf18, hits give low values 0.992 | S. cerevisiae deletion strains, locus YMR125W, strain sto1, hits give low values 1 | S. cerevisiae deletion strains, locus YMR129W, hits give low values 1.01 | S. cerevisiae deletion strains, locus YMR205C, strain PFK2, hits give low values 1.02 | S. cerevisiae deletion strains, locus YMR223W, strain ubp8, hits give low values 0.992 | S. cerevisiae deletion strains, locus YMR231W, strain pep5, hits give low values 1 | S. cerevisiae deletion strains, locus YMR263W, strain SAP30, hits give low values 1.03 | S. cerevisiae deletion strains, locus YMR307W, strain GAS1, hits give low values 1.02 | S. cerevisiae deletion strains, locus YNL067W, strain RPL9B, hits give low values 1.05 | S. cerevisiae deletion strains, locus YNL071W, strain lat1, hits give low values 1.01 | S. cerevisiae deletion strains, locus YNL128W, strain TEP1, hits give low values 1.02 | S. cerevisiae deletion strains, locus YNL153C, strain GIM3, hits give low values 1.02 | S. cerevisiae deletion strains, locus YNL183C, strain NPR1, hits give low values 0.963 | S. cerevisiae deletion strains, locus YNL209W, strain ssb2, hits give low values 1.01 | S. cerevisiae deletion strains, locus YNL233W, strain BNI4, hits give low values 1 | S. cerevisiae deletion strains, locus YNL248C, strain rpa49, hits give low values 0.978 | S. cerevisiae deletion strains, locus YNL250W, strain rad50, hits give low values 0.991 | S. cerevisiae deletion strains, locus YNL271C, strain bni1, hits give low values 0.988 | S. cerevisiae deletion strains, locus YNL298W, strain CLA4, hits give low values 1 | S. cerevisiae deletion strains, locus YNL307C, strain MCK1, hits give low values 0.993 | S. cerevisiae deletion strains, locus YNL322C, strain KRE1 (second series), hits give low values 1.01 | S. cerevisiae deletion strains, locus YNL322C, strain KRE1, hits give low values 1 | S. cerevisiae deletion strains, locus YNR049C, strain mso1, hits give low values 1.02 | S. cerevisiae deletion strains, locus YNR052C, strain pop2, hits give low values 0.974 | S. cerevisiae deletion strains, locus YOL006C, strain TOP1, hits give low values 1.21 | S. cerevisiae deletion strains, locus YOL012C, strain htz1 1.36 | S. cerevisiae deletion strains, locus YOL147C, strain pex11, hits give low values 0.993 | S. cerevisiae deletion strains, locus YOR001W, strain rrp6, hits give low values 1.02 | S. cerevisiae deletion strains, locus YOR061W, strain CKA2, hits give low values 0.997 | S. cerevisiae deletion strains, locus YOR069W, strain VPS5, hits give low values 1.07 | S. cerevisiae deletion strains, locus YOR070C, strain gyp1, hits give low values 1.01 | S. cerevisiae deletion strains, locus YOR080W, strain dia2, hits give low values 1.02 | S. cerevisiae deletion strains, locus YOR083W, strain WHI5, hits give low values 1 | S. cerevisiae deletion strains, locus YOR106W, strain vam3, hits give low values 1.02 | S. cerevisiae deletion strains, locus YOR136W, strain idh2, hits give low values 0.993 | S. cerevisiae deletion strains, locus YOR144C, strain elg1, hits give low values 0.992 | S. cerevisiae deletion strains, locus YOR184W, strain ser1, hits give low values 0.992 | S. cerevisiae deletion strains, locus YOR231W, strain MKK1, hits give low values 0.993 | S. cerevisiae deletion strains, locus YOR265W, strain rbl2, hits give low values 1.02 | S. cerevisiae deletion strains, locus YOR270C, strain vph1, hits give low values 1.02 | S. cerevisiae deletion strains, locus YOR290C, strain snf2, hits give low values 0.992 | S. cerevisiae deletion strains, locus YOR316C, strain cot1, hits give low values 0.985 | S. cerevisiae deletion strains, locus YPL051W, strain arl3, hits give low values 1.01 | S. cerevisiae deletion strains, locus YPL055C, strain LGE1, hits give low values 1.07 | S. cerevisiae deletion strains, locus YPL078C, strain atp4, hits give low values 1.02 | S. cerevisiae deletion strains, locus YPL106C, strain sse1, hits give low values 0.987 | S. cerevisiae deletion strains, locus YPL240C, strain hsp82, hits give low values 1.01 | S. cerevisiae deletion strains, locus YPL241C, strain CIN2, hits give low values 1.07 | S. cerevisiae deletion strains, locus YPL256C, strain CLN2, hits give low values 1 | S. cerevisiae deletion strains, locus YPR119W, strain clb2, hits give low values 0.992 | S. cerevisiae deletion strains, locus YPR141C, strain kar3, hits give low values 1 | S. cerevisiae deletion strains, locus YPR163C, strain tif3, hits give low values 0.996 | S. cerevisiae deletion strains, locus YPR167C, strain met16, hits give low values 0.989 | S. cerevisiae deletion strains, strain wtn01, hits give low values 0.999 | S. cerevisiae strains, strain wild type, hits give low values 0.991

Source: PubChem BioAssay AID1159580 (chemical genetic matrix, 2015)
